Assay in all cases: yeast three-hybrid, YBZ-1, SC-Leu-His + 0.5 mM 3-AT, 4 days
Holding throughout (conditions): tags: N-Gal4 AD-HA kept; label: inside an RPR1-promoter hybrid RNA with tandem MS2 sites; ssRNA

For one experiment, the target named is PUM1 PUF domain R3-RCG (Homo sapiens, UniProt Q14671 828-1176, C935R;R936C;Q939G). In outline: (§1)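 The interaction score is the log change in variant frequency from input to selection. Scores were computed in log2 with a pseudocount of 1 for absent variants, using Illumina sequencing of PCR-amplified repeat regions. The input came from four days on SC-Leu and the selection from four days on SC-Leu-His + 0.5 mM 3-AT. The cells were strain YBZ-1 (LexA–MS2 coat fusion, HIS3 reporter) co-expressing Pumilio-1 PUF domain libraries and matching RNA elements from a centromeric plasmid.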
Sequence of PUM1 PUF domain R3-RCG (Q14671 828-1176 C935R/R936C/Q939G): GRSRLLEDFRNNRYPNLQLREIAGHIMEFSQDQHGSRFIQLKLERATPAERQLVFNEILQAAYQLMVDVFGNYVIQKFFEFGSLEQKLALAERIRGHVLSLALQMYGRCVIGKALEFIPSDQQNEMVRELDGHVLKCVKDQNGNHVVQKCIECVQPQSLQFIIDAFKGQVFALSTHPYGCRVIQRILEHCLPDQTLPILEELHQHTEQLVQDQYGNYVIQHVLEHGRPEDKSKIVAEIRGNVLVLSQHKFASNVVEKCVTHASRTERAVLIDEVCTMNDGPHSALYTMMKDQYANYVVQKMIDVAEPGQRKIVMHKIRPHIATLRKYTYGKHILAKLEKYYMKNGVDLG

Another experiment deals with PUM1 PUF domain R3-LSA (Homo sapiens, UniProt Q14671 828-1176, C935L;R936S;Q939A). Summed up: as §1
Sequence of PUM1 PUF domain R3-LSA (Q14671 828-1176 C935L/R936S/Q939A): as the sequence (Q14671 828-1176 C935R/R936C/Q939G) above, with R108L, C109S, G112A counted along it
The target in the next experiment is PUM1 PUF domain R8-KKK (Homo sapiens, UniProt Q14671 828-1176, N1122K;Y1123K;Q1126K). In outline: as §1
Sequence of PUM1 PUF domain R8-KKK (Q14671 828-1176 N1122K/Y1123K/Q1126K): as the sequence (Q14671 828-1176 C935R/R936C/Q939G) above, with R108C, C109R, G112Q, N295K, Y296K, Q299K counted along it
The next experiment addresses PUM1 PUF domain R4-SYP (Homo sapiens, UniProt Q14671 828-1176, N971S;H972Y;Q975P). In outline: as §1
The target of the next experiment is PUM1 PUF domain R4-MRG (Homo sapiens, UniProt Q14671 828-1176, N971M;H972R;Q975G). Summed up:
as §1

Another experiment has as its target PUM1 PUF domain R4-ARR (Homo sapiens, UniProt Q14671 828-1176, N971A;H972R;Q975R). In outline:
as §1

A further experiment has as its target PUM1 PUF domain R4-DFC (Homo sapiens, UniProt Q14671 828-1176, N971D;H972F;Q975C). Summed up:
as §1

A further experiment concerns the target PUM1 PUF domain R5-FHI (Homo sapiens, UniProt Q14671 828-1176, C1007F;R1008H;Q1011I). Summed up: as §1
The next experiment concerns the target PUM1 PUF domain R5-LQR (Homo sapiens, UniProt Q14671 828-1176, C1007L;R1008Q;Q1011R). In outline:
as §1

A further experiment has as its target PUM1 PUF domain R5-QKV (Homo sapiens, UniProt Q14671 828-1176, C1007Q;R1008K;Q1011V). Summed up:
as §1

The next experiment addresses PUM1 PUF domain R4-PRC (Homo sapiens, UniProt Q14671 828-1176, N971P;H972R;Q975C). Summed up:
as §1

The target of the next experiment is PUM1 PUF domain R5-ERV (Homo sapiens, UniProt Q14671 828-1176, C1007E;Q1011V). In outline: as §1
Sequence of PUM1 PUF domain R5-ERV (Q14671 828-1176 C1007E/Q1011V): as the sequence (Q14671 828-1176 C935R/R936C/Q939G) above, with R108C, C109R, G112Q, C180E, Q184V counted along it
A further experiment has as its target PUM1 PUF domain R3-NAL (Homo sapiens, UniProt Q14671 828-1176, C935N;R936A;Q939L). In outline: as §1
The target of the next experiment is PUM1 PUF domain R4-RYP (Homo sapiens, UniProt Q14671 828-1176, N971R;H972Y;Q975P). In outline:
as §1

The next experiment has as its target PUM1 PUF domain R3-VRY (Homo sapiens, UniProt Q14671 828-1176, C935V;Q939Y). Summed up: as §1
The next experiment deals with PUM1 PUF domain R8-KWS (Homo sapiens, UniProt Q14671 828-1176, N1122K;Y1123W;Q1126S). In outline:
as §1

For the next experiment, the target named is PUM1 PUF domain R5-THL (Homo sapiens, UniProt Q14671 828-1176, C1007T;R1008H;Q1011L). Summed up:
as §1

In another experiment the target is PUM1 PUF domain R4-SNQ (Homo sapiens, UniProt Q14671 828-1176, N971S;H972N). In outline:
as §1

Another experiment deals with PUM1 PUF domain R2-RTQ (Homo sapiens, UniProt Q14671 828-1176, N899R;Y900T). In outline: as §1
Sequence of PUM1 PUF domain R2-RTQ (Q14671 828-1176 N899R/Y900T): as the sequence (Q14671 828-1176 C935R/R936C/Q939G) above, with N72R, Y73T, R108C, C109R, G112Q counted along it
Another experiment addresses PUM1 PUF domain R2-QWR (Homo sapiens, UniProt Q14671 828-1176, N899Q;Y900W;Q903R). Summed up:
as §1

Drawing on paper PMC8384837, “Expanding the binding specificity for RNA recognition by a PUF domain”, this text covers binding signal for eleven sequences.

Sequence of PUM1 PUF domain R5-LQR (Q14671 828-1176 C1007L/R1008Q/Q1011R): as the sequence (Q14671 828-1176 C935R/R936C/Q939G) above, with R108C, C109R, G112Q, C180L, R181Q, Q184R counted along it
Sequence of PUM1 PUF domain R4-MRG (Q14671 828-1176 N971M/H972R/Q975G): as the sequence (Q14671 828-1176 C935R/R936C/Q939G) above, with R108C, C109R, G112Q, N144M, H145R, Q148G counted along it
Sequence of PUM1 PUF domain R4-SYP (Q14671 828-1176 N971S/H972Y/Q975P): as the sequence (Q14671 828-1176 C935R/R936C/Q939G) above, with R108C, C109R, G112Q, N144S, H145Y, Q148P counted along it
Sequence of PUM1 PUF domain R4-RYP (Q14671 828-1176 N971R/H972Y/Q975P): as the sequence (Q14671 828-1176 C935R/R936C/Q939G) above, with R108C, C109R, G112Q, N144R, H145Y, Q148P counted along it
Sequence of PUM1 PUF domain R4-DFC (Q14671 828-1176 N971D/H972F/Q975C): as the sequence (Q14671 828-1176 C935R/R936C/Q939G) above, with R108C, C109R, G112Q, N144D, H145F, Q148C counted along it
Sequence of PUM1 PUF domain R4-SNQ (Q14671 828-1176 N971S/H972N): as the sequence (Q14671 828-1176 C935R/R936C/Q939G) above, with R108C, C109R, G112Q, N144S, H145N counted along it
Sequence of PUM1 PUF domain R5-THL (Q14671 828-1176 C1007T/R1008H/Q1011L): as the sequence (Q14671 828-1176 C935R/R936C/Q939G) above, with R108C, C109R, G112Q, C180T, R181H, Q184L counted along it
Sequence of PUM1 PUF domain R2-QWR (Q14671 828-1176 N899Q/Y900W/Q903R): as the sequence (Q14671 828-1176 C935R/R936C/Q939G) above, with N72Q, Y73W, Q76R, R108C, C109R, G112Q counted along it
Sequence of PUM1 PUF domain R3-VRY (Q14671 828-1176 C935V/Q939Y): as the sequence (Q14671 828-1176 C935R/R936C/Q939G) above, with R108V, C109R, G112Y counted along it
Sequence of PUM1 PUF domain R3-NAL (Q14671 828-1176 C935N/R936A/Q939L): as the sequence (Q14671 828-1176 C935R/R936C/Q939G) above, with R108N, C109A, G112L counted along it
Sequence of PUM1 PUF domain R8-KWS (Q14671 828-1176 N1122K/Y1123W/Q1126S): as the sequence (Q14671 828-1176 C935R/R936C/Q939G) above, with R108C, C109R, G112Q, N295K, Y296W, Q299S counted along it
Sequence of PUM1 PUF domain R4-ARR (Q14671 828-1176 N971A/H972R/Q975R): as the sequence (Q14671 828-1176 C935R/R936C/Q939G) above, with R108C, C109R, G112Q, N144A, H145R, Q148R counted along it
Sequence of PUM1 PUF domain R5-FHI (Q14671 828-1176 C1007F/R1008H/Q1011I): as the sequence (Q14671 828-1176 C935R/R936C/Q939G) above, with R108C, C109R, G112Q, C180F, R181H, Q184I counted along it
Sequence of PUM1 PUF domain R4-PRC (Q14671 828-1176 N971P/H972R/Q975C): as the sequence (Q14671 828-1176 C935R/R936C/Q939G) above, with R108C, C109R, G112Q, N144P, H145R, Q148C counted along it
Sequence of PUM1 PUF domain R5-QKV (Q14671 828-1176 C1007Q/R1008K/Q1011V): as the sequence (Q14671 828-1176 C935R/R936C/Q939G) above, with R108C, C109R, G112Q, C180Q, R181K, Q184V counted along it

With “GGCUAGAACUAGUGGAUCCCCCGGCGCCCGGCGGCUCGAGCCCGGGUAAGUGUAAUUAGUCUGCAUGCCGCCGGGCGCCAUGCCUGCAGGUCGACUCUAGAAAACAUG”, the binding signal with PUM1 PUF domain R3-RCG was 3.58 log2 enrichment (interaction score); with PUM1 PUF domain R3-LSA it was 2.8 log2 enrichment (interaction score).
Take “GGCUAGAACUAGUGGAUCCCCCGGCGCCCGGCGGCUCGAGCCCGGGUAAGUGUAAGUAGUCUGCAUGCCGCCGGGCGCCAUGCCUGCAGGUCGACUCUAGAAAACAUG”: the binding signal in the experiment with PUM1 PUF domain R3-RCG was 2.96 log2 enrichment (interaction score); with PUM1 PUF domain R3-LSA it was 4.84 log2 enrichment (interaction score).
In the case of “GGCUAGAACUAGUGGAUCCCCCGGCGCCCGGCGGCUCGAGCCCGGGUAAGCGUAAAUAGUCUGCAUGCCGCCGGGCGCCAUGCCUGCAGGUCGACUCUAGAAAACAUG”, in the experiment with PUM1 PUF domain R8-KKK, the binding signal was 3.81 log2 enrichment (interaction score).
Consider “GGCUAGAACUAGUGGAUCCCCCGGCGCCCGGCGGCUCGAGCCCGGGUAAGUGUACAUAGUCUGCAUGCCGCCGGGCGCCAUGCCUGCAGGUCGACUCUAGAAAACAUG”, for which the binding signal with PUM1 PUF domain R4-SYP was 6.78 log2 enrichment (interaction score); with PUM1 PUF domain R4-MRG, 1.34 log2 enrichment (interaction score); with PUM1 PUF domain R4-ARR, 2.99 log2 enrichment (interaction score); in the experiment with PUM1 PUF domain R4-DFC, 5.67 log2 enrichment (interaction score).
Regarding “GGCUAGAACUAGUGGAUCCCCCGGCGCCCGGCGGCUCGAGCCCGGGUAAGUGUUAAUAGUCUGCAUGCCGCCGGGCGCCAUGCCUGCAGGUCGACUCUAGAAAACAUG”, the binding signal with PUM1 PUF domain R5-FHI was 2.85 log2 enrichment (interaction score); in the experiment with PUM1 PUF domain R5-LQR it was 2.83 log2 enrichment (interaction score); with PUM1 PUF domain R5-QKV, 2.71 log2 enrichment (interaction score).
Consider “GGCUAGAACUAGUGGAUCCCCCGGCGCCCGGCGGCUCGAGCCCGGGUAAGUGUAAAUAGUCUGCAUGCCGCCGGGCGCCAUGCCUGCAGGUCGACUCUAGAAAACAUG”, for which the binding signal with PUM1 PUF domain R4-PRC is 2.48 log2 enrichment (interaction score); with PUM1 PUF domain R5-LQR, 1.81 log2 enrichment (interaction score); with PUM1 PUF domain R5-ERV, 5.11 log2 enrichment (interaction score); with PUM1 PUF domain R3-NAL, 3.24 log2 enrichment (interaction score); in the experiment with PUM1 PUF domain R3-RCG it was 0.63 log2 enrichment (interaction score); in the experiment with PUM1 PUF domain R4-MRG, 2.56 log2 enrichment (interaction score). Further, the binding signal is 5.03 log2 enrichment (interaction score) with PUM1 PUF domain R4-RYP, 4.24 log2 enrichment (interaction score) with PUM1 PUF domain R3-VRY, 3.68 log2 enrichment (interaction score) with PUM1 PUF domain R8-KWS and 4.39 log2 enrichment (interaction score) with PUM1 PUF domain R5-THL.
Turning to “GGCUAGAACUAGUGGAUCCCCCGGCGCCCGGCGGCUCGAGCCCGGGUAAGUGUAUAUAGUCUGCAUGCCGCCGGGCGCCAUGCCUGCAGGUCGACUCUAGAAAACAUG”, the binding signal in the experiment with PUM1 PUF domain R4-SYP is 6.95 log2 enrichment (interaction score); with PUM1 PUF domain R4-MRG, 1.61 log2 enrichment (interaction score); in the experiment with PUM1 PUF domain R4-RYP, 2.78 log2 enrichment (interaction score); in the experiment with PUM1 PUF domain R4-SNQ, 4.52 log2 enrichment (interaction score).
With “GGCUAGAACUAGUGGAUCCCCCGGCGCCCGGCGGCUCGAGCCCGGGUAAGUGUAAAAAGUCUGCAUGCCGCCGGGCGCCAUGCCUGCAGGUCGACUCUAGAAAACAUG”, the binding signal in the experiment with PUM1 PUF domain R2-RTQ is 2.44 log2 enrichment (interaction score).
“GGCUAGAACUAGUGGAUCCCCCGGCGCCCGGCGGCUCGAGCCCGGGUAAGUGUAAACAGUCUGCAUGCCGCCGGGCGCCAUGCCUGCAGGUCGACUCUAGAAAACAUG”: the binding signal with PUM1 PUF domain R2-QWR is 4.86 log2 enrichment (interaction score).
On to “GGCUAGAACUAGUGGAUCCCCCGGCGCCCGGCGGCUCGAGCCCGGGUAAGUGUGAAUAGUCUGCAUGCCGCCGGGCGCCAUGCCUGCAGGUCGACUCUAGAAAACAUG”, for which the binding signal in the experiment with PUM1 PUF domain R5-ERV is 3.34 log2 enrichment (interaction score).
Consider “GGCUAGAACUAGUGGAUCCCCCGGCGCCCGGCGGCUCGAGCCCGGGUAAGUGUCAAUAGUCUGCAUGCCGCCGGGCGCCAUGCCUGCAGGUCGACUCUAGAAAACAUG”, for which the binding signal is 3.47 log2 enrichment (interaction score) in the experiment with PUM1 PUF domain R5-LQR and 2.93 log2 enrichment (interaction score) with PUM1 PUF domain R5-ERV.
